Results taken from PubChem BioAssay (NCI).
This is part of a sample that, as a whole, favours compounds with a hit. Of some 79,000 tested, about 15% had one in any assay. Calls of active or inactive are those of the source. Cut-off read from the data, not from the text of the source: active = growth inhibition above about 70%; inactive = the rest.

Columns and labels:
[1] = NCI Yeast Anticancer Drug Screen. Data for the rad18 strain (AID 177); conditions: S. cerevisiae rad18 mutant growth inhibition, hits give high values
Summary of the method: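 DNA-repair-defective yeast; compound treatment; growth inhibition scored against vehicle.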

[2] = NCI Yeast Anticancer Drug Screen. Data for the wt1 strain (AID 149);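 note: 0% = growth of vehicle-treated wt1 cultures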; conditions: S. cerevisiae wt1 strain (SPY 50644) growth inhibition, hits give high values
Summary of the method: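 wt1 yeast, compound-treated; % growth inhibition vs vehicle control.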

[3] = NCI Yeast Anticancer Drug Screen. Data for the rad50EPP+ strain (AID 151);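 note: 0% = growth of vehicle-treated control cultures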; conditions: S. cerevisiae rad50 mutant strain, hits give high values
Summary of the method: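 Measured: growth inhibition of rad50EPP+ yeast. Reference: vehicle-treated controls. Screen uses strains with defined genetic alterations in DNA damage repair or cell cycle control.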

[4] = NCI Yeast Anticancer Drug Screen. Data for the mgt1 strain (AID 153); conditions: S. cerevisiae mgt1 mutant growth inhibition, hits give high values
Summary of the method: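 Compounds were applied to mgt1 mutant yeast, and growth was then compared against vehicle-treated control cultures to give percent inhibition.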

[5] = NCI Yeast Anticancer Drug Screen. Data for the rad50 strain (AID 155);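 note: 0% = growth of vehicle-only cultures of the same strain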; conditions: S. cerevisiae rad50 strain growth inhibition, hits give high values
Summary of the method: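 Genetically altered yeast (DNA repair pathway); compound treatment; growth inhibition vs vehicle ctrl.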

[6] = NCI Yeast Anticancer Drug Screen. Data for the rad14 strain (AID 159);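 note: 0% = growth of vehicle-treated control cultures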; conditions: S. cerevisiae rad14 strain growth inhibition, hits give high values
Summary of the method: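 Test compounds were applied to a repair-deficient yeast strain. Its growth was then compared with that of cultures given vehicle alone, and inhibition was expressed relative to those controls.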

[7] = NCI Yeast Anticancer Drug Screen. Data for the sgs1 mgt1 strain (AID 161);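 note: 0% = growth of cultures given vehicle only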; conditions: S. cerevisiae sgs1 mgt1 strain, hits give high values
Summary of the method: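 Percent growth inhibition was derived by comparing compound-exposed mutant yeast with vehicle-exposed cultures. The strain carries alterations in DNA damage repair.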

[8] = NCI Yeast Anticancer Drug Screen. Data for the CLN2oe strain (AID 163);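 note: 0% = growth of vehicle-only control cultures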; conditions: S. cerevisiae CLN2oe strain, hits give high values
Summary of the method: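 Cells of an engineered yeast line with disturbed cell-cycle regulation are treated with compound. Inhibition of growth is then calculated relative to the vehicle-treated reference.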

[9] = NCI Yeast Anticancer Drug Screen. Data for the cln2 rad14 strain (AID 165);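 note: 0% = growth equal to vehicle treated cultures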; conditions: S. cerevisiae cln2 rad14 strain, hits give high values
Summary of the method: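 Strain: cln2 rad14 yeast, altered in cell cycle control and DNA damage repair. Read-out: growth inhibition vs vehicle.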

[10] = NCI Yeast Anticancer Drug Screen. Data for the bub3 strain (AID 167); conditions: S. cerevisiae bub3 mutant strain, hits give high values
Summary of the method: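 Yeast carrying a defined mutation is treated with each compound, and growth is compared with that of vehicle-exposed cells to give inhibition.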

[11] = NCI Yeast Anticancer Drug Screen. Data for the wt2 strain (AID 169);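 note: 0% = growth of vehicle-treated yeast cultures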; conditions: S. cerevisiae wt2 strain growth inhibition, hits give high values
Summary of the method: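 Growth of compound-treated yeast is measured and expressed as inhibition relative to vehicle-only controls.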

[12] = NCI Yeast Anticancer Drug Screen. Data for the mlh1 strain (AID 171);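 note: 0% = growth of vehicle-treated control cultures of the same strain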; conditions: S. cerevisiae mlh1 strain growth inhibition, hits give high values
Summary of the method: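 Test agents were incubated with yeast bearing a defined DNA damage repair or cell cycle control alteration; values are growth inhibition normalised to vehicle-treated cultures.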

[13] = NCI Yeast Anticancer Drug Screen. Data for the sgs1 strain (AID 173);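 note: 0% = growth of vehicle-only control cultures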; conditions: S. cerevisiae sgs1 mutant, hits give high values
Summary of the method: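 Strain with an altered DNA repair or cell cycle pathway exposed to compound. Growth then measured. Value = inhibition versus vehicle control.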

[14] = NCI Yeast Anticancer Drug Screen. Data for the mlh1 rad18 strain (AID 175); conditions: S. cerevisiae mlh1 rad18 strain growth inhibition, hits give high values
Summary of the method: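 A repair-deficient yeast strain is exposed to test compound, and growth is scored relative to vehicle-treated controls.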

[15] = NCI Yeast Anticancer Drug Screen. Data for the mec2-1 strain (AID 157); conditions: S. cerevisiae mec2-1 strain, hits give high values
Summary of the method: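 Compounds were applied to mec2-1 yeast cells. Their growth was then compared with that of vehicle-treated cultures to give growth inhibition.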

[16] = at 5.0 µM (retest, dose inferred, filed as 0.5)
[17] = at 50.0 µM (retest, dose inferred, filed as 5.0)

Measured: growth inhibition

COc1ccc(C(=O)NCCN(C)C)c2nc3ccccc3cc12
inactive: [1]; at 1.2 µM 19% | [1]; at 3.7 µM 17% | [1]; at 11.0 µM 11% | [1]; at 33.0 µM -5% | [1]; at 100.0 µM 66%

COc1ccc(C(=O)OCCc2ccccc2)cc1
active: [10]; [17] 79%
inactive: [2]; at 1.2 µM -2% | [2]; at 3.7 µM -5% | [2]; at 11.0 µM -5% | [2]; at 33.0 µM -7% | [2]; at 100.0 µM -8% | [3]; at 1.2 µM 10% | [3]; at 3.7 µM 16% | [3]; at 11.0 µM 19% | [3]; at 33.0 µM 31% | [3]; at 100.0 µM 47% | [4]; at 1.2 µM -4% | [4]; at 3.7 µM -3% | [4]; at 11.0 µM -3% | [4]; at 33.0 µM -5% | [4]; at 100.0 µM -4% | [5]; at 1.2 µM 6% | [5]; at 3.7 µM 3% | [5]; [16] -3% | [5]; at 11.0 µM 1% | [5]; at 33.0 µM 13% | [5]; [17] 23% | [5]; at 50.0 µM -7.35% | [5]; at 100.0 µM 9% | [6]; at 1.2 µM 5% | [6]; at 3.7 µM 0% | [6]; at 11.0 µM -6% | [6]; at 33.0 µM 3% | [6]; at 100.0 µM 4% | [7]; [16] 7% | [7]; [17] 32% | [7]; at 50.0 µM 6.8% | [8]; at 1.2 µM -3% | [8]; at 3.7 µM -9% | [8]; at 11.0 µM -10% | [8]; at 33.0 µM -7% | [8]; at 100.0 µM -6% | [9]; [16] -1% | [9]; [17] -2% | [9]; at 50.0 µM -10.5% | [10]; at 1.2 µM 2% | [10]; at 3.7 µM 12% | [10]; [16] 20% | [10]; at 11.0 µM 16% | [10]; at 33.0 µM 34% | [10]; at 50.0 µM 56.5% | [10]; at 100.0 µM 34% | [11]; at 1.2 µM -6% | [11]; at 3.7 µM -9% | [11]; at 11.0 µM -3% | [11]; at 33.0 µM -12% | [11]; at 100.0 µM -8% | [12]; at 1.2 µM 0% | [12]; at 3.7 µM 0% | [12]; at 11.0 µM -5% | [12]; at 33.0 µM 1% | [12]; at 100.0 µM 9% | [13]; at 1.2 µM -15% | [13]; at 3.7 µM 7% | [13]; at 11.0 µM -18% | [13]; at 33.0 µM -2% | [13]; at 100.0 µM -4% | [14]; [16] 10% | [14]; [17] 64% | [14]; at 50.0 µM -16.4% | [1]; at 1.2 µM 3% | [1]; at 3.7 µM 3% | [1]; at 11.0 µM 0% | [1]; at 33.0 µM 9% | [1]; at 100.0 µM 8%

CC[C@]1(O)C[C@H]2CN(CCc3c([nH]c4ccccc34)[C@@](C(=O)OC)(c3cc4c(cc3OC)N(C)[C@H]3[C@@](O)(C(=O)OC)[C@H](OC(C)=O)[C@]5(CC)C=CCN6CC[C@]43[C@@H]65)C2)C1
inactive: [2]; at 1.2 µM 1% | [2]; at 3.7 µM -1% | [2]; at 11.0 µM -2% | [2]; at 33.0 µM -1% | [2]; at 100.0 µM -19% | [3]; at 1.2 µM -2% | [3]; at 3.7 µM -3% | [3]; at 11.0 µM -2% | [3]; at 33.0 µM -1% | [3]; at 100.0 µM -6% | [4]; at 1.2 µM -2% | [4]; at 3.7 µM -3% | [4]; at 11.0 µM -1% | [4]; at 33.0 µM -2% | [4]; at 100.0 µM -6% | [5]; at 1.2 µM -2% | [5]; at 3.7 µM -3% | [5]; at 11.0 µM 2% | [5]; at 33.0 µM -4% | [5]; at 50.0 µM -4.25% | [5]; at 100.0 µM -5% | [15]; at 1.2 µM -2% | [15]; at 3.7 µM 0% | [15]; at 11.0 µM -2% | [15]; at 33.0 µM 1% | [15]; at 50.0 µM -3.3% | [15]; at 100.0 µM -7% | [6]; at 1.2 µM -2% | [6]; at 3.7 µM -4% | [6]; at 11.0 µM 0% | [6]; at 33.0 µM -2% | [6]; at 100.0 µM -3% | [7]; at 50.0 µM 1.35% | [8]; at 1.2 µM -2% | [8]; at 3.7 µM 3% | [8]; at 11.0 µM 1% | [8]; at 33.0 µM -11% | [8]; at 100.0 µM -6% | [9]; at 50.0 µM 24.4% | [10]; at 1.2 µM 1% | [10]; at 3.7 µM 1% | [10]; at 11.0 µM -1% | [10]; at 33.0 µM -7% | [10]; at 50.0 µM 14.3% | [10]; at 100.0 µM -7% | [12]; at 1.2 µM 0% | [12]; at 3.7 µM -1% | [12]; at 11.0 µM -1% | [12]; at 33.0 µM -1% | [12]; at 100.0 µM -4% | [13]; at 1.2 µM 0% | [13]; at 3.7 µM -2% | [13]; at 11.0 µM 1% | [13]; at 33.0 µM 1% | [13]; at 100.0 µM -3% | [14]; at 50.0 µM 30.6% | [1]; at 1.2 µM -2% | [1]; at 3.7 µM -3% | [1]; at 11.0 µM -5% | [1]; at 33.0 µM -6% | [1]; at 100.0 µM -7%
